Laboratory results as given in PubChem BioAssay AID493232 (The Scripps Research Institute Molecular Screening Center, 2011).
Out of some 1,800 compounds screened, about 860 (48%) were called active. No stated cut-off is given here; in the data, active means inhibition above about 17%; inactive means the rest. So high a share suggests a set chosen from earlier hits. Only a sample is shown.

Assay: signal inhibition in parental CHO-K1 cells, counter-screen for OX1R antagonist project, cell-based, HTRF (AID 493232);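 further: 0% = agonist challenge with vehicle and 100% = vehicle alone without agonist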
Conditions: HTRF counterscreen, at 6.6 µM, hits give high values

Compound | inhibition
Nc1[nH][nH]c(=O)c1N=Nc1ccc2c(c1)OCO2 | 52.9% (active)
COc1ccc(CCNC(=O)/C(C#N)=C2\N=C(NC(=O)c3cccs3)c3ccccc32)cc1 | 24% (active)
COc1ccc2sc(-c3ccc(N(C)C)cc3)c(C#CCO)c2c1 | 14.2% (inactive)
N#Cc1nc(-c2cccc3ccccc23)oc1N | -17.8% (inactive)
Cc1oc2c(c1C(=O)N1CCOCC1)C(=O)c1ccccc1C2=O | 104% (active)
Cc1cccn2c(=O)c3cc(C#N)c(=NC(=O)c4cccnc4)n(CC4CCCO4)c3nc12 (stereo unspecified) | 46.1% (active)
O=C(Nc1ccc2sc3ccccc3c(=O)c2c1)c1ccccc1Cl | -3.67% (inactive)
C[n+]1ccccc1C1CCCC/C1=N\Nc1ccc([N+](=O)[O-])cc1[N+](=O)[O-] (stereo unspecified) | 9.46% (inactive)
O=C(Nc1nnc(C2=COCCO2)o1)c1ccc([N+](=O)[O-])s1 | 52.2% (active)
COc1ccc2[nH]c(=O)c(CNc3ccc(C)c(C)c3)cc2c1 | 33.7% (active)
O=C(Nc1cccc2cccnc12)c1cccc(N2C(=O)CCC2=O)c1 | 8.23% (inactive)
COc1cc(OC)c(NC(=O)c2ccc(Br)o2)cc1Cl | 8.45% (inactive)
CCOc1ccc(NC(=O)CCS(=O)(=O)c2cccc3nsnc23)cc1 | 35.3% (active)
Cn1c(N)c(C(=O)COC(=O)c2ccc3ccccc3c2)c(=O)n(C)c1=O | 9.11% (inactive)
CC(C)(C)NC(=O)CN(C(=O)c1csnn1)c1ccccc1-c1ccccc1 | 1.93% (inactive)
CCOc1ccc(CCNC(=O)C(CC)n2nc(C)n3c(cc4sccc43)c2=O)cc1OCC (stereo unspecified) | 7.91% (inactive)
O=C(NCc1ccco1)C1CCCN(S(=O)(=O)c2cccc3nonc23)C1 (stereo unspecified) | 19.7% (active)
COc1ccc(N2CC(C(=O)NCCN3C(=O)S/C(=C\c4cccnc4)C3=O)CC2=O)c(OC)c1 (stereo unspecified) | 56.9% (active)
COc1cccc(C(=O)NC(=O)Nc2nc(C)cc(C(F)(F)F)n2)c1 | 0.24% (inactive)
COc1cccc(/C=C/c2ccc3ccccc3n2)c1OC(C)=O | 11.5% (inactive)
CC(NC(=O)c1cccc2ccccc12)c1ccc2c(c1)CCCC2 (stereo unspecified) | 9.37% (inactive)
O=C(O)CCC(=O)Nc1nc2ccc([N+](=O)[O-])cc2s1 | 47.7% (active)

Compound | inhibition
Nc1ccc2nc3c(=O)[nH]c(=S)[nH]c3nc2c1 | 77% (active)
Nc1nc(COC(=O)CCC(=O)c2ccc(Cl)cc2)nc(Nc2ccccc2)n1 | -0.94% (inactive)
NS(=O)(=O)c1ccc(CCNC(=O)c2ccc([N+](=O)[O-])cc2[N+](=O)[O-])cc1 | 76.4% (active)
Cc1ccc2c(c1)nnc1nnc(SCC(=O)O)n12 | 113% (active)
CCn1c(C)nc2c1C(=O)c1ccccc1C2=O | 97.1% (active)
COc1ccc2oc(=O)c(C(=O)NCc3ccccn3)cc2c1 | 47.5% (active)
COC(=O)CNC(=O)c1ccc2c(c1)S(=O)(=O)c1ccccc1C2=O | 70.6% (active)
COc1cccc(N=c2oc3c(C)ncc(CO)c3cc2C(N)=O)c1 | 51.5% (active)
CCn1c(SCC(=O)c2ccc3ccccc3c2)nnc1-c1cccs1 | 7.75% (inactive)
COc1ccc(N(C)C(=O)CCS(=O)(=O)c2cccc3nsnc23)cc1 | 56% (active)
O=C(N/N=C/c1c(Cl)[nH]c2ccccc12)c1sc2ccccc2c1Cl | 16% (inactive)
Cc1c(/C=N\NC(=O)c2cc3ccccc3o2)c2ccccc2n1C | 12.8% (inactive)
CC(C)(C)NC(=O)Cn1cnc2cc([N+](=O)[O-])ccc2c1=O | 73.7% (active)
O=C(c1ccncc1)c1ccc([N+](=O)[O-])cc1 | 68.8% (active)
N#CC(=C1SC=CS1)c1nc(-c2ccccc2)cs1 | 14.8% (inactive)
C/C(N)=C(/C#N)C(=O)COC(=O)c1cc(-c2ccc(C)cc2)nc2ccccc12 | 6.3% (inactive)
COc1cccc(/C=N/NC(=O)c2[nH]nc3c2CCc2ccccc2-3)c1O | -15.5% (inactive)
COc1cc(C(=S)N2CCOCC2)cc(OC)c1OC(=O)c1ccc([N+](=O)[O-])cc1[N+](=O)[O-] | 8.29% (inactive)
O=C(CN1C(=O)c2cccc3cccc(c23)C1=O)N1CCCCC1 | 50% (active)
CSCCC(NC(=O)c1cc([N+](=O)[O-])cc([N+](=O)[O-])c1)c1nc2ccccc2[nH]1 (stereo unspecified) | 24.7% (active)
O=C(/C=C/c1ccco1)Nc1cccc(-c2nc3ccccc3[nH]2)c1 | 20.4% (active)
O=C(NC(Cc1c[nH]c2ccccc12)C(=O)N/N=C/c1ccc(Br)cc1)c1cccs1 (stereo unspecified) | 3.77% (inactive)

Compound | inhibition
Nc1nc(-c2sc3nc4c(cc3c2N)CCCC4)nc(N2CCOCC2)n1 | 16.2% (inactive)
Cc1ccc([C@@H]2CC=C(C(=O)O)[C@H](c3cccc(Cl)c3)N2S(=O)(=O)c2ccc(C)cc2)cc1 | 4.59% (inactive)
Cc1cc(-c2ccc(C)c(S(=O)(=O)NC(C)Cc3ccco3)c2)on1 (stereo unspecified) | -2.9% (inactive)
Cc1ccc(Nc2nc(CSc3nnnn3-c3ccccc3)cc(=O)[nH]2)cc1 | 1.23% (inactive)
CN(C(=O)CSc1nnc(-c2n[nH]c3ccccc23)o1)c1ccccc1 | -4.39% (inactive)
COCCNC(=O)Nc1ccc2nc(-c3ccco3)c(-c3ccco3)nc2c1 | 48.3% (active)
COc1cccc(/C=N/Nc2cc(C)nc(-c3ccccc3O)n2)c1O | 15.3% (inactive)
Cc1cccc(NS(=O)(=O)c2cccc(C(=O)NNC(=O)c3ccccc3O)c2)c1 | 4.72% (inactive)
Cc1ccccc1S(=O)(=O)N1[C@@H](c2cccc(Cl)c2)C(C(=O)O)=CC[C@H]1c1ccc(Cl)cc1 | 12.8% (inactive)
Cc1cccc(NC(=O)Nc2cccc(Oc3c(F)c(F)c(F)c(F)c3F)c2)c1 | 14.7% (inactive)
N#C/C(=C1\CCCN1)c1nc(-c2ccccc2)cs1 | 10.3% (inactive)
Cc1cc(C)cc(NC(=O)C2CCCN2S(=O)(=O)c2cccc3cccnc23)c1 (stereo unspecified) | -5.63% (inactive)
CC(=O)Nc1ccc(Nc2c([N+](=O)[O-])cc(S(C)(=O)=O)cc2[N+](=O)[O-])cc1 | 71% (active)
O=C(OC1CCOC1=O)c1ccc(-c2nc3ccccc3s2)s1 (stereo unspecified) | 28.1% (active)
O=C(Nc1ccccc1Cl)/C(Cl)=C(\Cl)S(=O)c1ccccc1 (stereo unspecified) | -27.6% (inactive)
Cc1cc(=O)oc(C)c1C(=O)NCCN(C)Cc1ccccc1 | 4.29% (inactive)
Cn1cnnc1Sc1ccc(S(C)(=O)=O)cc1[N+](=O)[O-] | 50.5% (active)
CN1CCN(/N=C/c2ccc(-c3ccc([N+](=O)[O-])cc3)o2)CC1 | 34% (active)
COc1cc2ccccc2cc1C(=O)Nc1ccc(N2CCOCC2)cc1 | 16.2% (inactive)
S=c1[nH]nc(-c2cc(-c3ccccc3)n[nH]2)n1/N=C/c1c2ccccc2cc2ccccc12 | 6.53% (inactive)
CCC(=O)N(C)C(c1ccccc1Cl)c1nnnn1-c1c(C)cccc1C (stereo unspecified) | 0.65% (inactive)
CCn1c(=N)c(C(=O)NCCCOC)cc2c(=O)n3cccc(C)c3nc21 | 83.9% (active)

Compound | inhibition
c1ccc(-c2nc(NCc3ccco3)c3ccccc3n2)cc1 | 8.16% (inactive)
COc1ccc(S(=O)(=O)NC(C)c2ccccc2)cc1C(=O)N1CCCCC1 (stereo unspecified) | -4.56% (inactive)
COc1ccccc1N1CC(C(=O)Nc2ccc(S(=O)(=O)N3CCOCC3)cc2)CC1=O (stereo unspecified) | 8.11% (inactive)
CCOc1ccc(/C=C/C(=O)OCC(=O)c2ccccc2OC)cc1OC | 7.57% (inactive)
COCCCNC(=S)NC(=O)c1ccc([N+](=O)[O-])cc1 | 29.9% (active)
CC(=O)Oc1ccc(C(C)=O)c2c1OCCO2 | 0.1% (inactive)
CCOc1cc(/C=C(\C#N)c2nc(-c3cccs3)c(NC(C)=O)s2)ccc1O | 2.21% (inactive)
CCn1c(O)c(N=NC2=NC(=O)CS2)c2cc(C)ccc21 | 21.8% (active)
O=C(Cc1ccccc1)N1CCN(S(=O)(=O)c2ccc([N+](=O)[O-])cc2)CC1 | 28.9% (active)
COc1ccc(CCn2c(NCCCN3CCOCC3)nc3c2c(=O)[nH]c(=O)n3C)cc1 | -0.46% (inactive)
COC(=O)N/N=C/c1c[n+]([O-])c2ccccc2[n+]1[O-] | 97.3% (active)
CC(C)CC[n+]1ccn(C2=C([O-])c3ccccc3C(=O)/C2=N\S(=O)(=O)c2ccccc2)c1 | 100% (active)
C=CCn1c(SCC(=O)Nc2nc3ccccc3s2)nnc1-c1ccccc1O | -0.28% (inactive)
O=C(N/N=C/c1sc(N2CCCCC2)nc1-c1cccs1)c1cccnc1 | 6.55% (inactive)
CC(=O)c1cccc(NC(=O)C2CCCN2S(=O)(=O)c2cccc3nsnc23)c1 (stereo unspecified) | 33% (active)
Cc1cc(C(=O)NC2CCCc3c2cnn3-c2cccc(C)c2C)c(C)o1 (stereo unspecified) | 9.36% (inactive)
O=C(Oc1ccccc1C(=S)N1CCCCC1)c1cc([N+](=O)[O-])cc([N+](=O)[O-])c1 | 56.2% (active)
COC(=O)c1sccc1NC(=O)CSc1ccccc1NS(=O)(=O)c1cc(Cl)ccc1Cl | 12.9% (inactive)
O=C(Nc1nnc(-c2ccccc2)o1)c1cc(-c2cccs2)nc2ccccc12 | -1.4% (inactive)
CC(=O)N/N=C/c1cc2c(cc1[N+](=O)[O-])OCO2 | 60.3% (active)
